According to PubChem BioAssay:
Activity calls are given as the source filed them. Unless noted, no rule for the calls is given here.

What was measured:
[1] = compounds binding Alexa647 anti-His antibody – biochemical, small-molecule microarray, 635 nm fluorescence, artefact control for SMM control protein annotation, primary screen (AID 1128); settings: higher = more signal;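 also: score merges feature fluorescence with signal-to-noise for each printed compound spot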
[2] = test system: Human papillomavirus type 1a E7 protein (residues 1-88); assay: HPV1a E7 small-molecule binders, primary screen, biochemical, small-molecule microarray, residues 1-88, 635 nm (AID 1129); settings: small-molecule microarray binding, fluorescence 635 nm; higher = more signal
[3] = molecular target: Focal adhesion kinase 1 (Homo sapiens) (UniProt Q05397); assay: PTK2 protein binding on printed compound slides – biochemical, small-molecule microarray, 635/667 nm fluorescence, BSA, DTT, primary screen (AID 1130); settings: 635 nm fluorescence, higher = more signal;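 also: composite of spot emission at 667 nm and signal to noise over triplicate slides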
Sequence of Focal adhesion kinase 1 (Homo sapiens) (Q05397 whole entry, looked up): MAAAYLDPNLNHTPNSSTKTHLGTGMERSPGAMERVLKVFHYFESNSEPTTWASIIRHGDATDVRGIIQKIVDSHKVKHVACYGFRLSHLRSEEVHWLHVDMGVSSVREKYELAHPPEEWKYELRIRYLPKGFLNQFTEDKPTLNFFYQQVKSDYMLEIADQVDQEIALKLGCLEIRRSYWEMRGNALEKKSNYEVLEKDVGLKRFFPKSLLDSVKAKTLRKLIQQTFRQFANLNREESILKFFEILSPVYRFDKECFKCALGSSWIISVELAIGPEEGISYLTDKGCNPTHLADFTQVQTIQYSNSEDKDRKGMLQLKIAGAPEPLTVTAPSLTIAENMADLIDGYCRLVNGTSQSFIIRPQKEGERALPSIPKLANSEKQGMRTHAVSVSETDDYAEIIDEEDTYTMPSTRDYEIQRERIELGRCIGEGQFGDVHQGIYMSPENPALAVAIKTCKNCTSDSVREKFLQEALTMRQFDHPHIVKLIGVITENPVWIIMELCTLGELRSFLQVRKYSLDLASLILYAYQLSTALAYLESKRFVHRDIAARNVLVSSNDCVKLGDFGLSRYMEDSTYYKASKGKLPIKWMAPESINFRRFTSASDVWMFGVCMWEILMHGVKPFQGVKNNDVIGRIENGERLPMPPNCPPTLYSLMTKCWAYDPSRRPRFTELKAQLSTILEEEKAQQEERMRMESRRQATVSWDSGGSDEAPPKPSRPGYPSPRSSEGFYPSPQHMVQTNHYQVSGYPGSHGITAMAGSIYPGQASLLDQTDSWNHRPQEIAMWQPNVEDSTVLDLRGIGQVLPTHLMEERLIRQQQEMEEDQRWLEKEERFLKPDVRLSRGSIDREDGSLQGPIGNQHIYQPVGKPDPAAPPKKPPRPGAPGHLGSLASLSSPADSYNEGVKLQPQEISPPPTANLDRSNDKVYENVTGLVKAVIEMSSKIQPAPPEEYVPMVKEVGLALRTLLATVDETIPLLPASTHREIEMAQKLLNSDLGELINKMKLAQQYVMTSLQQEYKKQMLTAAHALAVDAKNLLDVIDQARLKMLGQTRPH

[4] = test system: Fibrinogen (Alexa647-labelled); assay: Alexa647-fibrinogen binding to printed small molecules – biochemical, small-molecule microarray, 635/667 nm fluorescence, artefact control for SMM control-protein annotation, profiling panel (AID 1131); settings: fibrinogen-A647 binding fluorescence, higher = more signal;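 also: z-score merges 667 nm fluorescence with per-spot signal-to-noise over triplicate slides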
[5] = molecular target: Follistatin (Homo sapiens) (UniProt P19883); assay: FST protein binding to printed compounds – biochemical, small-molecule microarray, 635/667 nm fluorescence, primary screen (AID 1132); settings: 635 nm fluorescence, higher = more signal
Sequence of Follistatin (Homo sapiens) (P19883 whole entry, looked up): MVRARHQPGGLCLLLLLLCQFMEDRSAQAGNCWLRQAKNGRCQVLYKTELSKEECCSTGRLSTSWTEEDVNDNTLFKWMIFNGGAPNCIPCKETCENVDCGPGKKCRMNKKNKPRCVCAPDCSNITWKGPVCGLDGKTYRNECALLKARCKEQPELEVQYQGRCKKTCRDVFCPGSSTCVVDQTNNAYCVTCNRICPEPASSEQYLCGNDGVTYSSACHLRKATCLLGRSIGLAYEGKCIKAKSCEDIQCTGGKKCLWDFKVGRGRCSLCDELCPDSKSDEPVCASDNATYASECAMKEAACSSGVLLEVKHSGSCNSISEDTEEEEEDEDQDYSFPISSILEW

[6] = molecular target: Fibroblast growth factor 2 (Homo sapiens) (UniProt P09038); assay: basic fibroblast growth factor binding to printed compounds – biochemical, small-molecule microarray, 635/667 nm fluorescence, primary screen (AID 1133); settings: FGF2, fluorescence 635/667, higher = more signal
Sequence of Fibroblast growth factor 2 (Homo sapiens) (P09038 whole entry, looked up): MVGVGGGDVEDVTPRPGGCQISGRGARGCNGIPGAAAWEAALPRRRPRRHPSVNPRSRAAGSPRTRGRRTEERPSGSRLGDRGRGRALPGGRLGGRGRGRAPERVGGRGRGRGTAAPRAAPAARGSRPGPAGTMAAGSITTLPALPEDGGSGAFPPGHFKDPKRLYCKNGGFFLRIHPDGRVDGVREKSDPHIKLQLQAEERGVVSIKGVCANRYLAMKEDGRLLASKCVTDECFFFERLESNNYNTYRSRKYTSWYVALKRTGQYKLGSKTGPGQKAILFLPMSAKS

[7] = JC-1 mitochondrial potential readout, lung cancer cells – cell-based, A549, JC-1 fluorescence, basal, 24 h, 100 nL, profiling panel (AID 1138); settings: higher = more signal;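 also: A549 lung adenocarcinoma cells under basal conditions with no added stimulus; test concentration not given here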
[8] = test system: Lefty1; assay: Lefty1 protein binding to printed compounds – biochemical, small-molecule microarray, 635/667 nm fluorescence, primary screen (AID 1139); settings: fluorescence 635/667, higher = more signal
[9] = test system: wheat germ agglutinin (Triticum aestivum), Alexa647-labelled; assay: Alexa647-WGA lectin binding to printed small molecules – biochemical, small-molecule microarray, 635/667 nm fluorescence, artefact control for SMM control-protein annotation, profiling panel (AID 1140); settings: WGA-A647 binding, 635 nm fluorescence, higher = more signal;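 also: score merges 667 nm feature emission with signal to noise over triplicate slides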
[10] = molecular target: Luciferin 4-monooxygenase (Photinus pyralis) (UniProt P08659); assay: inhibition of purified Photinus pyralis luciferase – biochemical, luminescence, purified enzyme, 2006 set, primary screen (AID 1141); settings: purified firefly luciferase, SteadyGlo luminescence, 30 min; higher = more signal, called active from +8 up or from −8 down;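 also: cell-free assay with purified firefly luciferase at 100 ng per well in PBS; test concentration not given here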
Sequence of Luciferin 4-monooxygenase (Photinus pyralis) (P08659 whole entry, looked up): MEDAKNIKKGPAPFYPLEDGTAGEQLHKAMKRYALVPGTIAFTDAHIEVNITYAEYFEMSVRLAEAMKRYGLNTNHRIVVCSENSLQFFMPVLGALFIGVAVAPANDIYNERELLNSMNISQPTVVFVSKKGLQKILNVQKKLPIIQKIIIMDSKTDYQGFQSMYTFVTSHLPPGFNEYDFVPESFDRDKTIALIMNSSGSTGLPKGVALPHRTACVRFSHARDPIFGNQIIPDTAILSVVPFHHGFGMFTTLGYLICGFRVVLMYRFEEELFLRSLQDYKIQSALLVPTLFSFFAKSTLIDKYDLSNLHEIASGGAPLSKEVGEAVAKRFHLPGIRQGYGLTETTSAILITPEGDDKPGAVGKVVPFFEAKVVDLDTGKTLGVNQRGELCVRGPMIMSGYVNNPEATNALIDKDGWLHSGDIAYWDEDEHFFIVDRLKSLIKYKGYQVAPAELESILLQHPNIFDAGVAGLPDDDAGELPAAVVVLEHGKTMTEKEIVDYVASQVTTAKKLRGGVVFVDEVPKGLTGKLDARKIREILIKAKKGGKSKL

[11] = test system: Wnt5a (protein binding on small-molecule microarray); assay: small molecules binding Wnt5a protein – biophysical, small-molecule microarray, 635/667 nm fluorescence, primary screen (AID 1142); settings: 635 nm fluorescence, higher = more signal;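 also: fluorescence read at 667 nm with signal to noise per printed feature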
[12] = ATP-based viability of Huh7 replicon cells – cell-based, CellTiter-Glo luminescence, basal, 48 h, cytotoxicity control for HCV replication inhibitor project, primary screen (AID 1143); settings: higher = more signal, called active from +8 up or from −8 down;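 also: Huh7 hepatoma cells carrying a hepatitis C replication reporter with no stimulus; test concentration not given here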
[13] = Pseudomonas biofilm growth suppression – PAO1 strain, BacTiter-Glo luminescence, LB-PBS, primary screen (AID 1144); settings: P. aeruginosa PAO1 biofilm, 12 h, higher = more signal
[14] = basal CRE-LacZ reporter activity in PC12 – cell-based, unstimulated, primary screen (AID 1145); settings: no forskolin, luminescence, 4.5 h, higher = more signal, called active from +8 up or from −8 down
[15] = forskolin-driven CRE-LacZ activity in PC12 – cell-based, CRE-LacZ reporter, forskolin-stimulated, primary screen (AID 1146); settings: luminescence, 4.5 h, higher = more signal, called active from +8 up or from −8 down;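 also: PC12 cells with 6xCRE LacZ reporter stimulated by forskolin 10 µM; beta-galactosidase reporter signal reflecting CREB driven transcription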
[16] = molecular target: Streptavidin (Streptomyces avidinii) (UniProt P22629); assay: compounds binding control protein streptavidin – biophysical, small-molecule microarray, 635/667 nm fluorescence, artefact control for SMM compound annotation, primary screen (AID 1147); settings: higher = more signal;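 also: signal reflects streptavidin binding to arrayed compounds as a control protein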
Sequence of Streptavidin (Streptomyces avidinii) (P22629 whole entry, looked up): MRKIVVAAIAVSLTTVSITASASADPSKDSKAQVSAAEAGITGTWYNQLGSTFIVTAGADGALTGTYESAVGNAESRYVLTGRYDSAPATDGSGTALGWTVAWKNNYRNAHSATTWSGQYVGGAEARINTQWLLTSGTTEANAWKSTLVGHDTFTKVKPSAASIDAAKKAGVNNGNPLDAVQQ

[17] = probe aInhba binding on compound microarray – biochemical, small-molecule microarray, 635/667 nm fluorescence, primary screen (AID 1148); settings: higher = more signal;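 also: score merges 667nm spot fluorescence with signal-to-noise for antibody binding to printed compounds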
[18] = molecular target: Torsin-1A (Homo sapiens) (UniProt O14656); assay: TOR1A wild-type binding on microarray – cell lysate, small-molecule microarray, lysate, 635/667 nm, primary screen (AID 1149); settings: COS7 hTOR1A-WT lysate, 635 nm fluorescence, higher = more signal
Sequence of Torsin-1A (Homo sapiens) (O14656 whole entry, looked up): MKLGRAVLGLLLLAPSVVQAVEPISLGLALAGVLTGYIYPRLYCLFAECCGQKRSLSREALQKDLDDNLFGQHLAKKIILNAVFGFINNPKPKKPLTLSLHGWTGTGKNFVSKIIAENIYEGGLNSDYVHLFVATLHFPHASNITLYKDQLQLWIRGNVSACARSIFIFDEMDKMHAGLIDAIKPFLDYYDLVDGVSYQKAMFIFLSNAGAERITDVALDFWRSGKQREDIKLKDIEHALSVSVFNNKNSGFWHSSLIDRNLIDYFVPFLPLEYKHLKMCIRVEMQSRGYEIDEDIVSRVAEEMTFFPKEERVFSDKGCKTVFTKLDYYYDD

[19] = molecular target: Torsin-1A (Homo sapiens) (UniProt O14656); assay: torsin A mutant lysate binding on microarrays – cell lysate, small-molecule microarray, COS7 lysate, 635/667 nm fluorescence, primary screen (AID 1150); settings: COS7 hTOR1A mutant lysate, 635 nm fluorescence, higher = more signal;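 also: score pools 667 nm emission and signal to noise measuring lysate protein binding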
[20] = test system: Sonic hedgehog protein (Shh); assay: Sonic hedgehog microarray binding compounds – biochemical, small-molecule microarray, 635/667 nm fluorescence, primary screen (AID 1151); settings: 635 nm fluorescence, higher = more signal;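 also: Shh protein binding to compounds spotted on small-molecule microarray slides; score combines spot fluorescence intensity with signal-to-noise across triplicate slides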

SMILES | composite z-score [1] | composite z-score [2] | composite z-score [3] | composite z-score [4] | composite z-score [5] | composite z-score [6] | z-score [7] | composite z-score [8] | composite z-score [9] | z-score [10] | composite z-score [11] | z-score [12] | z-score [13] | z-score [14] | z-score [15] | composite z-score [16] | composite z-score [17] | composite z-score [18] | composite z-score [19] | composite z-score [20]
COc1ccc([Si](C)(C)[C@@H]2[C@@H](CCO)O[C@]3(C(=O)N(Cc4cccc(N5C(=O)COc6ccccc65)c4)c4ccccc43)[C@H]2C)cc1 | 0.279 | 0.733 | 0.0257 | 0.415 | -0.0428 | 0.327 | -1.04 | 0.0695 | 0.764 | -0.123 (inactive) | -0.0772 | -7.12 (inactive) | -0.17 (inactive) | 6.98 (inactive) | 0.586 (inactive) | 0.428 | 0.0633 | -0.277 | -0.491 | 0.45
CCCNC(=O)[C@@]1(Sc2ccc(C)cc2)CC(=O)N(Cc2ccccc2)[C@@H]1c1ccc(CO)cc1I | 0.381 | 0.561 | 0.0147 | -0.122 | 1.38 | 1.16 | 0.651 | 0.427 | 0.996 | 0.0043 (inactive) | 0.308 | -1.81 (inactive) | 0.029 (inactive) | 0.0655 (inactive) | 1.08 (inactive) | 0.203 | -0.0221 | 0.123 | 0.485 | 1.96
COCCOC(=O)N1C(=O)[C@@]2(c3cc(C#Cc4ccc(OC)cc4)ccc31)[C@H](C(N)=O)[C@H]1C(=O)O[C@H](c3ccccc3)[C@H](c3ccccc3)N1[C@@H]2c1ccc(OCCO)cc1 | 1.71 | 1.21 | 0.398 | 0.898 | 1.28 | 1.55 | -1.96 | 0.997 | 0.695 | -0.297 (inactive) | 0.608 | -4.52 (inactive) | -0.637 (inactive) | -0.598 (inactive) | -0.164 (inactive) | 0.741 | 0.267 | 0.534 | 0.424 | 1.66
C=C[C@H](C)[C@H](OC(=O)Nc1ccc(SC)cc1)c1ccc(O)c2ccccc12 | 0.499 | -0.526 | 0.209 | -1.35 | 1.08 | 0.162 | -1.51 | 0.192 | -0.341 | -2.89 (inactive) | 0.081 | -4.25 (inactive) | -0.0275 (inactive) | 0.0172 (inactive) | 4.5 (inactive) | -0.635 | -0.154 | -0.252 | -0.0104 | 0.73
CCOC(=O)C[C@H]1[C@H](OC(=O)c2ccccc2-c2ccccc2)[C@@H](NC(=O)c2ccccc2)c2cc(OCCCO)ccc2N1C(=O)Cc1ccc(OC)cc1 | -0.277 | -0.64 | 0.0427 | 0.66 | -0.0263 | -0.188 | 0.322 | -0.018 | 0.564 | 0.897 (inactive) | -0.105 | 0.0692 (inactive) | -0.228 (inactive) | 1.58 (inactive) | 0.0006 (inactive) | 0.621 | -0.154 | -0.193 | 0.0375 | 0.0772
